Measured values as given in PubChem BioAssay (EPA / NIEHS).
Calls of active or inactive are those of the source. Rule for the calls: active = hit-call score of the fitted dose curve at least 0.9, where 1 is the maximum; inactive = score below 0.9.

Experiment: ATG_TCF_b_cat_CIS: Attagene CIS-FACTORIAL HepG2 Assay for human T-Cell-Factor with beta-catenin (TCF/b-cat) (AID 2282965)
Details: HepG2 TCF/beta-catenin cis-reporter transcription, actives raise or lower the signal
How it was run: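 HepG2 cells transiently transfected with cis-promoter-driven multiplexed reporter units; reporter mRNA measured 24 h after dosing by RT-PCR, FAM labelling, HpaI digestion and capillary electrophoresis. Bidirectional fitting relative to DMSO baseline.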

**Q.** For O=C=Nc1cccc2c(N=C=O)cccc12, which outcome is on record?
**A.** The outcome was “inactive”.

**Q.** With CCn1c2ccccc2c2ccccc21 as the molecule, how does the outcome read?
**A.** The outcome was “inactive”.

**Q.** Which outcome does the source give for CO[Si](CCCOCC1CO1)(OC)OC (centres undefined) here?
**A.** Its outcome is “inactive”.

**Q.** With O=C(O)CCC(F)(F)C(F)(F)C(F)(F)F as the molecule, how does the outcome read?
**A.** The outcome was “inactive”.

**Q.** For O=S(=O)(O)c1ccc(Cl)cc1, which outcome is on record?
**A.** Its outcome is “inactive”.

**Q.** For NS(=O)(=O)C(F)(F)C(F)(F)C(F)(F)C(F)(F)C(F)(F)C(F)(F)F, which outcome is on record?
**A.** Its outcome is “inactive”.

**Q.** For CCc1cc(Cc2cc(CC)c(N)c(CC)c2)cc(CC)c1N, which AC50 is on record?
**A.** Its AC50 is 33.4 µM (active).

**Q.** For C=C(C)CCCC, which outcome is on record?
**A.** The outcome was “inactive”.

**Q.** With CCN(CC)c1ccc(C=O)cc1 as the molecule, how does the outcome read?
**A.** Its outcome is “inactive”.

**Q.** With Cc1ccc(O)cn1 as the molecule, how does the outcome read?
**A.** The outcome was “inactive”.

**Q.** Which outcome does the source give for CC1=CCC2C(=O)OC(=O)C2C1 (centres undefined) here?
**A.** Its outcome is “inactive”.

**Q.** Which outcome does the source give for C[C@]12CC[C@H]3C(=CCc4cc(O)ccc43)[C@@H]1CCC2=O here?
**A.** Its outcome is “inactive”.

**Q.** With CC(C)Nc1ccc(NC(C)C)c2c1C(=O)c1ccccc1C2=O as the molecule, how does the outcome read?
**A.** The outcome was “inactive”.

**Q.** For Cc1cc(C)c(O)c(C(C)(C)C)c1, which outcome is on record?
**A.** The outcome was “inactive”.

**Q.** Which outcome does the source give for Cc1cc(=O)[nH]c(C(C)C)n1 here?
**A.** The outcome was “inactive”.

**Q.** For N#CCCOCCC#N, which outcome is on record?
**A.** Its outcome is “inactive”.

**Q.** For O=C=NCc1cccc(CN=C=O)c1, which outcome is on record?
**A.** Its outcome is “inactive”.

**Q.** For CCCCCCCCn1sc(Cl)c(Cl)c1=O, which outcome is on record?
**A.** Its outcome is “inactive”.

**Q.** With CC(C)(C)c1cc(CCC(=O)OCC(COC(=O)CCc2cc(C(C)(C)C)c(O)c(C(C)(C)C)c2)(COC(=O)CCc2cc(C(C)(C)C)c(O)c(C(C)(C)C)c2)COC(=O)CCc2cc(C(C)(C)C)c(O)c(C(C)(C)C)c2)cc(C(C)(C)C)c1O as the molecule, how does the outcome read?
**A.** Its outcome is “inactive”.

**Q.** For Cc1cc(O)c(C(C)(C)C)cc1C(C)(C)C, which outcome is on record?
**A.** The outcome was “inactive”.

**Q.** For Cc1ccc(O)c(-n2nc3ccccc3n2)c1, which outcome is on record?
**A.** Its outcome is “inactive”.

**Q.** For CCc1ccc(C)nc1, which outcome is on record?
**A.** Its outcome is “inactive”.

**Q.** For CC1CCCCC1, which outcome is on record?
**A.** The outcome was “inactive”.

**Q.** With CN(N=O)C(=O)N[C@@H]1[C@@H](O)[C@H](O)[C@@H](CO)O[C@@H]1O as the molecule, how does the outcome read?
**A.** Its outcome is “inactive”.

**Q.** For C=CC(=O)OCC(F)(F)C(F)(F)C(F)(F)C(F)(F)C(F)(F)C(F)(F)C(F)(F)C(F)F, which AC50 is on record?
**A.** Its AC50 is 89.1 µM (active).

**Q.** Which outcome does the source give for Cc1ccc([N+](=O)[O-])c(C)c1 here?
**A.** Its outcome is “inactive”.

**Q.** Which outcome does the source give for CCCCC(CC)COC(=O)c1ccc(N(C)C)cc1 (centres undefined) here?
**A.** The outcome was “inactive”.

**Q.** For CC1=CCC(=O)O1, which outcome is on record?
**A.** The outcome was “inactive”.

**Q.** With CCCCOC(=O)C(C)O (centres undefined) as the molecule, how does the outcome read?
**A.** Its outcome is “inactive”.

**Q.** Which outcome does the source give for CCC/C=C/CO here?
**A.** The outcome was “inactive”.

**Q.** With CC(O)C#CC(C)O (centres undefined) as the molecule, how does the AC50 read?
**A.** The AC50 was 99.5 µM (active).

**Q.** Which outcome does the source give for CN1CN(C)CN(C)C1 here?
**A.** The outcome was “inactive”.

**Q.** With O=C(c1ccccc1)c1ccc(Cl)cc1 as the molecule, how does the outcome read?
**A.** The outcome was “inactive”.

**Q.** For N#Cc1ccccc1O, which outcome is on record?
**A.** The outcome was “inactive”.

**Q.** With CC(C)(C)C(=O)C1C(=O)c2ccccc2C1=O as the molecule, how does the outcome read?
**A.** The outcome was “inactive”.

**Q.** With O=S(=O)(OCC(F)(F)F)C(F)(F)C(F)(F)C(F)(F)C(F)(F)F as the molecule, how does the AC50 read?
**A.** The AC50 was 104 µM (active).

**Q.** Which outcome does the source give for OCCCCl here?
**A.** Its outcome is “inactive”.

Experiment: ATG_TAL_CIS: Attagene CIS-FACTORIAL HepG2 Assay for human TAL Basal Promoter (AID 2282966);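 note: background control endpoint measuring basal TAL promoter reporter mRNA not a specific factor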
Details: HepG2 Attagene cis-factorial TAL promoter reporter; actives raise or lower the signal
How it was run: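 Basal-promoter background-control endpoint from a multiplexed HepG2 reporter panel. Cells were exposed 24 h, then reporter mRNA was read by RT-PCR/CE fluorescence and fitted in both directions relative to DMSO.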

**Q.** For O=C=Nc1cccc2c(N=C=O)cccc12, which outcome is on record?
**A.** The outcome was “inactive”.

**Q.** Which outcome does the source give for CCn1c2ccccc2c2ccccc21 here?
**A.** Its outcome is “inactive”.

**Q.** Which outcome does the source give for CO[Si](CCCOCC1CO1)(OC)OC (centres undefined) here?
**A.** The outcome was “inactive”.

**Q.** With O=C(O)CCC(F)(F)C(F)(F)C(F)(F)F as the molecule, how does the outcome read?
**A.** Its outcome is “inactive”.

**Q.** With O=S(=O)(O)c1ccc(Cl)cc1 as the molecule, how does the outcome read?
**A.** The outcome was “inactive”.

**Q.** Which outcome does the source give for NS(=O)(=O)C(F)(F)C(F)(F)C(F)(F)C(F)(F)C(F)(F)C(F)(F)F here?
**A.** The outcome was “inactive”.

**Q.** Which AC50 does the source give for CCc1cc(Cc2cc(CC)c(N)c(CC)c2)cc(CC)c1N here?
**A.** The AC50 was 53.4 µM (active).

**Q.** Which outcome does the source give for C=C(C)CCCC here?
**A.** Its outcome is “inactive”.

**Q.** With CCN(CC)c1ccc(C=O)cc1 as the molecule, how does the outcome read?
**A.** Its outcome is “inactive”.

**Q.** Which outcome does the source give for Cc1ccc(O)cn1 here?
**A.** The outcome was “inactive”.

**Q.** With CC1=CCC2C(=O)OC(=O)C2C1 (centres undefined) as the molecule, how does the outcome read?
**A.** Its outcome is “inactive”.

**Q.** Which outcome does the source give for C[C@]12CC[C@H]3C(=CCc4cc(O)ccc43)[C@@H]1CCC2=O here?
**A.** The outcome was “inactive”.

**Q.** Which outcome does the source give for CC(C)Nc1ccc(NC(C)C)c2c1C(=O)c1ccccc1C2=O here?
**A.** The outcome was “inactive”.

**Q.** With Cc1cc(C)c(O)c(C(C)(C)C)c1 as the molecule, how does the outcome read?
**A.** Its outcome is “inactive”.

**Q.** For Cc1cc(=O)[nH]c(C(C)C)n1, which outcome is on record?
**A.** The outcome was “inactive”.

**Q.** For N#CCCOCCC#N, which outcome is on record?
**A.** Its outcome is “inactive”.

**Q.** Which outcome does the source give for O=C=NCc1cccc(CN=C=O)c1 here?
**A.** The outcome was “inactive”.

**Q.** For CCCCCCCCn1sc(Cl)c(Cl)c1=O, which outcome is on record?
**A.** Its outcome is “inactive”.

**Q.** Which outcome does the source give for CC(C)(C)c1cc(CCC(=O)OCC(COC(=O)CCc2cc(C(C)(C)C)c(O)c(C(C)(C)C)c2)(COC(=O)CCc2cc(C(C)(C)C)c(O)c(C(C)(C)C)c2)COC(=O)CCc2cc(C(C)(C)C)c(O)c(C(C)(C)C)c2)cc(C(C)(C)C)c1O here?
**A.** The outcome was “inactive”.

**Q.** For Cc1cc(O)c(C(C)(C)C)cc1C(C)(C)C, which outcome is on record?
**A.** The outcome was “inactive”.

**Q.** Which outcome does the source give for Cc1ccc(O)c(-n2nc3ccccc3n2)c1 here?
**A.** Its outcome is “inactive”.

**Q.** Which outcome does the source give for CCc1ccc(C)nc1 here?
**A.** The outcome was “inactive”.

**Q.** Which outcome does the source give for CC1CCCCC1 here?
**A.** Its outcome is “inactive”.

**Q.** With CN(N=O)C(=O)N[C@@H]1[C@@H](O)[C@H](O)[C@@H](CO)O[C@@H]1O as the molecule, how does the outcome read?
**A.** The outcome was “inactive”.

**Q.** For C=CC(=O)OCC(F)(F)C(F)(F)C(F)(F)C(F)(F)C(F)(F)C(F)(F)C(F)(F)C(F)F, which outcome is on record?
**A.** The outcome was “inactive”.

**Q.** For Cc1ccc([N+](=O)[O-])c(C)c1, which outcome is on record?
**A.** Its outcome is “inactive”.

**Q.** For CCCCC(CC)COC(=O)c1ccc(N(C)C)cc1 (centres undefined), which outcome is on record?
**A.** Its outcome is “inactive”.

**Q.** For CC1=CCC(=O)O1, which outcome is on record?
**A.** Its outcome is “inactive”.

**Q.** Which outcome does the source give for CCCCOC(=O)C(C)O (centres undefined) here?
**A.** Its outcome is “inactive”.

**Q.** For CCC/C=C/CO, which outcome is on record?
**A.** Its outcome is “inactive”.

**Q.** Which outcome does the source give for CC(O)C#CC(C)O (centres undefined) here?
**A.** The outcome was “inactive”.

**Q.** For CN1CN(C)CN(C)C1, which outcome is on record?
**A.** Its outcome is “inactive”.

**Q.** For O=C(c1ccccc1)c1ccc(Cl)cc1, which outcome is on record?
**A.** Its outcome is “inactive”.

**Q.** With N#Cc1ccccc1O as the molecule, how does the outcome read?
**A.** The outcome was “inactive”.

**Q.** For CC(C)(C)C(=O)C1C(=O)c2ccccc2C1=O, which outcome is on record?
**A.** Its outcome is “inactive”.

**Q.** For O=S(=O)(OCC(F)(F)F)C(F)(F)C(F)(F)C(F)(F)C(F)(F)F, which AC50 is on record?
**A.** The AC50 was 150 µM (active).

**Q.** With OCCCCl as the molecule, how does the outcome read?
**A.** Its outcome is “inactive”.
